# This is one part of a sample in which the strongest signals are shown more often than they occur.
# B1: HFR-3 (Triticum aestivum) (protein)
# chain: MKGLLLCALALAFAAVTTHAQLQSCPTRCGKQADGMECPNNLCCSKDGYCGLGVDYCSAGAGCQSGACYDNKICGAQANGTLCRNNHCCSSGGRCGYGREYCSNGCQGGPCWADLKCGHLDNGKLCPNNLCCSQYGYCGLGPEFCGTGCQNGACSTDKPCGNKANGAPCTNNYCCSQYGSCGLGKDYCGTGCQNGACN
# What was measured:
# Assay in all cases: glycan array binding signal (z-score within array); higher = stronger binding
# Conditions in all cases: glycan notation: IUPAC condensed, linker removed
# [1] = molecular target: Fuc(a1-2)Gal(b1-3)GalNAc(b1-3)Gal
# In short: (§1)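 The binding signal is a Z-score computed within each array and averaged over linkers. Arrays of the same protein sequence at different concentrations or buffers were also averaged together. Data originate from 3228 arrays in the Consortium for Functional Glycomics database, kept only where the protein sequence was available.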
# [2] = molecular target: Fuc(a1-2)Gal(b1-3)[Fuc(a1-4)]GlcNAc(b1-3)[Fuc(a1-3)[Gal(b1-4)]GlcNAc(b1-6)]Gal(b1-4)Glc
# In short: as §1
# [3] = molecular target: Fuc(a1-2)[GalNAc(a1-3)]Gal(b1-3)GalNAc(b1-3)Gal(a1-4)Gal(b1-4)Glc
# In short: as §1
# [4] = molecular target: Fuc(a1-2)[GalNAc(a1-3)]Gal(b1-4)[Fuc(a1-3)]GlcNAc
# In short: as §1
# [5] = molecular target: Fuc(a1-3)[Gal(b1-4)]Glc6S
# In short: as §1
# [6] = molecular target: Fuc(a1-3)[Gal(b1-4)]GlcNAc(b1-6)GalNAc
# In short: as §1
# [7] = molecular target: Gal(a1-3)Gal(b1-3)GlcNAc(b1-6)GalNAc
# In short: as §1
# Gal(a1-3)Gal(b1-4)GlcNAc = molecular target: Gal(a1-3)Gal(b1-4)GlcNAc
# In short: as §1
# [8] = molecular target: Gal(a1-3)Gal(b1-4)[Fuc(a1-3)]GlcNAc
# In short: as §1
# Gal(a1-3)GalNAc = molecular target: Gal(a1-3)GalNAc
# In short: as §1
# [9] = molecular target: Gal(a1-3)[Gal(a1-4)]Gal(b1-4)GlcNAc
# In short: as §1
# Gal(a1-4)Gal(b1-4)Glc = molecular target: Gal(a1-4)Gal(b1-4)Glc
# In short: as §1
# Gal(b1-3)Gal = molecular target: Gal(b1-3)Gal
# In short: as §1
# Gal(b1-3)GalNAc(b1-3)Gal = molecular target: Gal(b1-3)GalNAc(b1-3)Gal
# In short: as §1
# [10] = molecular target: Gal(b1-3)GalNAc(b1-4)Gal(b1-4)Glc
# In short: as §1
# [11] = molecular target: Gal(b1-3)GlcNAc(b1-2)Man(a1-3)[Gal(b1-3)GlcNAc(b1-2)Man(a1-6)]Man(b1-4)GlcNAc(b1-4)[Fuc(a1-6)]GlcNAc
# In short: as §1
# [12] = molecular target: Gal(b1-3)[GlcNAc(b1-6)]GalNAc
# In short: as §1
# Gal(b1-4)GlcNAc = molecular target: Gal(b1-4)GlcNAc
# In short: as §1
# [13] = molecular target: Gal(b1-4)GlcNAc(b1-2)Man(a1-3)[Gal(b1-4)GlcNAc(b1-2)Man(a1-6)][Gal(b1-4)GlcNAc(b1-4)]Man(b1-4)GlcNAc(b1-4)[Fuc(a1-6)]GlcNAc
# In short: as §1
# [14] = molecular target: Gal(b1-4)GlcNAc(b1-2)Man(a1-6)Man(b1-4)GlcNAc(b1-4)GlcNAc
# In short: as §1
# [15] = molecular target: Gal(b1-4)GlcNAc(b1-2)[Gal(b1-4)GlcNAc(b1-6)]Man(a1-6)[GlcNAc(b1-4)][Gal(b1-4)GlcNAc(b1-2)Man(a1-3)]Man(b1-4)GlcNAc(b1-4)GlcNAc
# In short: as §1
# [16] = molecular target: Gal(b1-4)GlcNAc(b1-3)Gal(b1-4)GlcNAc(b1-3)Gal(b1-4)GlcNAc(b1-2)[Gal(b1-4)GlcNAc(b1-3)Gal(b1-4)GlcNAc(b1-3)Gal(b1-4)GlcNAc(b1-6)]Man(a1-6)[Gal(b1-4)GlcNAc(b1-3)Gal(b1-4)GlcNAc(b1-3)Gal(b1-4)GlcNAc(b1-2)Man(a1-3)]Man(b1-4)GlcNAc(b1-4)[Fuc(a1-6)]GlcNAc
# In short: as §1
# [17] = molecular target: Gal(b1-4)GlcNAc(b1-3)[GlcNAc(b1-6)]Gal(b1-4)GlcNAc
# In short: as §1
# Gal3S(b1-3)GalNAc = molecular target: Gal3S(b1-3)GalNAc
# In short: as §1
# [18] = molecular target: Gal3S(b1-4)[Fuc(a1-3)]Glc6S
# In short: as §1
# Gal4S6S(b1-4)GlcNAc = molecular target: Gal4S6S(b1-4)GlcNAc
# In short: as §1
# GalNAc(b1-3)Gal = molecular target: GalNAc(b1-3)Gal
# In short: as §1
# GalNAc(b1-4)GlcNAc = molecular target: GalNAc(b1-4)GlcNAc
# In short: as §1
# [19] = molecular target: GalNAc(b1-4)GlcNAc(b1-2)Man(a1-3)[GalNAc(b1-4)GlcNAc(b1-2)Man(a1-6)]Man(b1-4)GlcNAc(b1-4)GlcNAc
# In short: as §1
binder,measurement,setting,value
B1,glycan array binding signal (z-score),[1],-0.52
same,glycan array binding signal (z-score),[2],-0.893
same,glycan array binding signal (z-score),[3],-1.32
same,glycan array binding signal (z-score),[4],-0.585
same,glycan array binding signal (z-score),[5],-1.23
same,glycan array binding signal (z-score),[6],-1.31
same,glycan array binding signal (z-score),[7],-0.577
same,glycan array binding signal (z-score),Gal(a1-3)Gal(b1-4)GlcNAc,0.079
same,glycan array binding signal (z-score),[8],-0.409
same,glycan array binding signal (z-score),Gal(a1-3)GalNAc,2.1
same,glycan array binding signal (z-score),[9],1.2
same,glycan array binding signal (z-score),Gal(a1-4)Gal(b1-4)Glc,2.12
same,glycan array binding signal (z-score),Gal(b1-3)Gal,-0.289
same,glycan array binding signal (z-score),Gal(b1-3)GalNAc(b1-3)Gal,-0.312
same,glycan array binding signal (z-score),[10],2.24
same,glycan array binding signal (z-score),[11],0.089
same,glycan array binding signal (z-score),[12],-0.111
same,glycan array binding signal (z-score),Gal(b1-4)GlcNAc,-0.853
same,glycan array binding signal (z-score),[13],-0.212
same,glycan array binding signal (z-score),[14],-0.488
same,glycan array binding signal (z-score),[15],1.51
same,glycan array binding signal (z-score),[16],2.51
same,glycan array binding signal (z-score),[17],-0.381
same,glycan array binding signal (z-score),Gal3S(b1-3)GalNAc,1.67
same,glycan array binding signal (z-score),[18],6.1
same,glycan array binding signal (z-score),Gal4S6S(b1-4)GlcNAc,0.828
same,glycan array binding signal (z-score),GalNAc(b1-3)Gal,1.25
same,glycan array binding signal (z-score),GalNAc(b1-4)GlcNAc,2.48
same,glycan array binding signal (z-score),[19],0.738

# Reference: the supplement of paper PMC8728848
